Source: PubChem BioAssay
VCAM1 TNFa inh: reduces TNF alpha induced VCAM1 expression in HUVEC; HUVEC TNFa-induced VCAM-1 immunofluorescence, high-content imaging; inhibition, % at 2 µM; hit rate 0.48% among 95,000; AID 802;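 active means inhibition above the batch mean plus 3 SD, with images confirmed as a hit by eye, cut at about 37% in these data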;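 further: 0% = TNF-stimulated DMSO wells and 100% = unstimulated control wells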
Phagocytosis inh: macrophage phagocytosis inhibition | AID 1029 | J774A.1 macrophage IgG-bead phagocytosis, imaging | inhibition, % at 5 µM | hit rate 0.07% among 110,000;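 active means inhibition above the mean of the plate negative controls plus 5 SD, cut at about 13% in these data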;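 further: phagocytic index as fraction of beads internalized from green versus red external bead signal; plate controls were DMSO negative control for no effect and cytochalasin-D positive control for full effect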
HUVEC tox IL1B: toxic to HUVEC cells under IL-1B stimulation. HUVEC cell count loss, Hoechst imaging, IL-1B stimulated. cell count reduction, % at 2 µM. hit rate 0.41% among 94,000;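 active means cell count reduction more than 3 SD above the screen-wide mean, cut at about 70% in these data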;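 further: normalized per plate to untreated control cells as the no-loss baseline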
TNFa cytotox: HUVEC cytotoxicity counter-screen, TNF alpha stimulated; hit rate 0.17% among 93,000; HUVEC TNFalpha-stimulated, Hoechst cell count, imaging; cell count reduction, % at 2 µM; AID 848;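 active means cell count reduction exceeding the screen mean by over 5 SD, scaled to untreated wells per plate, cut at about 78% in these data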;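 further: cells counted after 24 h of TNF alpha exposure following the 1 h pretreatment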
NFkB transloc inh: blocks IL-1B driven NFkB nuclear translocation in HUVEC cells. HUVEC IL-1B NFkB p65 nuclear translocation imaging. inhibition, % at 2 µM. hit rate 0.43% among 94,000. AID 796;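 active means inhibition above about 30% together with a positive call from visual inspection of the well image, limit read from the data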;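 further: nuclear over cytoplasmic p65 intensity ratio measured by imaging; 0% = IL-1B stimulated DMSO wells and 100% = unstimulated DMSO wells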
IL1B NFkB pot: enhances IL-1B driven NFkB nuclear translocation; HUVEC IL-1B NFkB p65 nuclear translocation imaging; activation, % at 2 µM; hit rate 0.3% among 94,000;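 active means activation above 40%, about the mean plus 3 SD, also judged a hit on visual image review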;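 further: percent activation is computed from the nuclear over cytoplasmic p65 intensity ratio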
Starred values were filed as active, the others as inactive; . = not tested or not shown. Compounds with a hit are over-represented: about 1.2% of the library has one in this group of screens.

SMILES	VCAM1 TNFa inh	Phagocytosis inh	HUVEC tox IL1B	TNFa cytotox	NFkB transloc inh	IL1B NFkB pot
CCOc1ccccc1NC(=S)NCC1CCCO1 (stereo not drawn)	.	-3.9	.	.	.	.
C=CCn1c(N2CCCC2)nc2c1c(=O)[nH]c(=O)n2C	41.1*	-0.8	-27.1	22.0	-1.2	1.2
CC1CC(C)CN(c2ccc([N+](=O)[O-])cc2-c2nn[nH]n2)C1 (stereo not drawn)	.	1.2	.	.	.	.
Cc1ccc(-c2ccc(=O)[nH]n2)cc1	4.7	.	82.3*	-20.2	98.5*	-98.5
CCN(C(=O)CN(C)Cc1cccc(Cl)c1Cl)c1c(N)n(Cc2ccccc2)c(=O)[nH]c1=O	.	-9.8	.	.	.	.
CC1=C([N+](=O)[O-])C(c2cccc(Br)c2)C2=C(N1)c1ccccc1C2=O (stereo not drawn)	93.0*	10.8	56.3	73.8	9.2	-9.2
CCc1nnc(NC(=O)CSc2nnc(-c3cc4ccccc4cc3O)n2CC)s1	.	-0.9	.	.	.	.
CCOc1ccc(S(=O)(=O)Nc2nc3ccccc3nc2Nc2ccc(N3CCOCC3)cc2)cc1	.	-20.3	.	.	.	.
CN1/C(=C\C(=O)c2ccco2)c2ccccc2CC1(C)C	8.7	-0.3	6.8	-28.4	34.5*	-34.5
O=S(=O)(c1ccc(Cl)s1)N1CCCc2cccc(O)c21	-37.3	0.3	-3.8	-19.3	-0.6	0.6
COc1ccc(C2=NN(C(C#N)c3ccc(OC)cc3)C(c3ccccc3)C2)cc1 (stereo not drawn)	.	-6.1	.	.	.	.
Cc1ccc(S(=O)(=O)NCC(=O)OCC(=O)c2c(N)n(C)c(=O)n(C)c2=O)cc1	.	-10.6	.	.	.	.
O=S(=O)(NCc1cccnc1)c1ccc(Cl)s1	-0.9	.	89.9*	37.3	58.6*	-58.6
Cc1ccc(-n2nc(C)c3c(C(=O)OCC(=O)N(C)C4CCS(=O)(=O)C4)cc(-c4ccccc4)nc32)cc1 (stereo not drawn)	.	2.3	.	.	.	.
CC(C)C(=O)Nc1ccc(C(=O)NNC(=O)NC2CCCCC2)cc1	36.1*	-3.6	6.6	27.7	10.6	-10.6
Cc1nc2cc(N=NC3=C(O)CCCC3=O)ccc2s1	.	-8.9	.	.	.	.
COC(=O)C1=C(C)n2nnnc2NC1c1ccc(Cl)cc1 (stereo not drawn)	28.8	-1.5	-3.9	15.0	-42.3	42.2*
C=CC(=O)Nc1ccc(Br)cc1	52.4*	-1.1	1.3	5.4	-3.8	3.8
Cc1cc(N2CCOCC2)cc(C)[n+]1[O-]	-21.2	-1.0	-31.4	-15.8	-40.1	40.1*
COc1ccc(C2C(C(C)=O)=C(C)N=c3s/c(=C\c4ccc5c(c4)OCO5)c(=O)n32)c(OC)c1 (stereo not drawn)	8.1	.	94.4*	-5.4	-12.6	12.6
Cn1c(NC(=O)c2ccccc2)cc(=O)n(C)c1=O	4.5	-0.5	5.6	-10.0	0.4	-0.4
CCCCn1c(=O)nc2n(-c3ccccc3)c3ccccc3cc-2c1=O	-13.2	-2.9	-51.6	8.6	-91.8	91.8*
Cc1cc(S(=O)(=O)Nc2cccc(O)c2)c(C)s1	-0.1	-1.0	1.7	-18.7	-15.5	15.5
O=C(Nc1ccc(NC(=O)c2sc3ccccc3c2Cl)cc1)c1ccco1	.	-5.5	.	.	.	.
O=C1CCCN1CCCNc1ncnc2c1[nH]c1ccc(Cl)cc12	-3.9	-5.4	21.0	6.4	-24.1	24.1
SMILES	VCAM1 TNFa inh	Phagocytosis inh	HUVEC tox IL1B	TNFa cytotox	NFkB transloc inh	IL1B NFkB pot
O=C(O)CCC(NC(=O)OCc1ccccc1)C(=O)O (stereo not drawn)	-4.5	-2.0	-12.5	-6.7	-3.2	3.2
COc1ccccc1NC(=S)N(Cc1ccco1)Cc1cc2cc(C)ccc2[nH]c1=O	.	-10.2	.	.	.	.
Cc1ccc(-c2nc(NC(=O)c3nn(C)cc3[N+](=O)[O-])sc2C)cc1	91.7*	.	26.4	26.4	24.4	-24.4
COc1ccc(-c2cc(=O)[nH]c(NCc3ccccc3)n2)cc1	100.0*	0.2	-11.3	99.3*	-26.3	26.3
COc1cccc(C(=O)NCC(=O)OCC(=O)Nc2cc(OC)c([N+](=O)[O-])cc2C)c1	.	-0.9	.	.	.	.
Cc1ccc(Nc2nnc(SCC(=O)Nc3ccc(S(=O)(=O)N4CCOCC4)cc3)s2)cc1	17.1	4.5	83.7*	-0.4	34.2*	-34.2
CN1C2CCC1/C(=C\c1ccccc1F)C(=O)/C2=C/c1ccccc1F	.	-10.4	.	.	.	.
CCc1cc(C(=O)N=Nc2c(O)[nH]c3c(Br)cc(Br)cc23)c2ccccc2n1	.	-9.0	.	.	.	.
Cc1ccc(NC(=O)COC(=O)CCC(=O)c2cccs2)cc1S(=O)(=O)N1CCOCC1	18.6	0.1	-18.3	-13.4	-48.0	48.0*
COc1cccc(N2CCN(c3c4c(nc5ncnn35)CCC4)CC2)c1	3.7	2.5	36.4	20.8	30.2*	-30.2
CN(CCC#N)C(=O)c1ccc(CNS(=O)(=O)c2ccc(F)cc2)cc1	-15.3	0.0	85.9*	-0.4	99.8*	-99.8
CCN(CC)CCN(C)C1CCC(c2ccccc2)CC1 (stereo not drawn)	.	-6.0	.	.	.	.
CC1CCN(S(=O)(=O)c2ccc3c(c2)C(=NO)c2cc(S(=O)(=O)N4CCC(C)CC4)ccc2-3)CC1	9.9	.	-6.3	-6.9	7.9	-7.9
Cc1cc2c3c(c1)C1(SCC(=O)N1c1ccc(F)cc1)C(=O)N3C(C)(C)CC2C (stereo not drawn)	2.0	-0.7	-12.2	1.2	33.9*	-33.9
N#Cc1c(-n2cccc2/C=N/O)sc2c1CCCC2	.	-1.9	13.3	.	7.8	-7.8
Cc1cccc(Nc2nnc(-c3ccc(N4CCOCC4)c([N+](=O)[O-])c3)c3ccccc23)c1	.	1.8	.	.	.	.
COc1cc(-c2nnc(SCC(=O)c3ccc(C)cc3)o2)cc(OC)c1OC	-8.4	-0.6	24.9	-8.3	41.8*	-41.8
CNC(=S)NCCC(c1ccccc1)c1ccccc1	.	-2.4	.	.	.	.
O=C(CNS(=O)(=O)c1ccc(Cl)cc1)OCC(=O)N1CCCc2ccccc21	.	-10.0	.	.	.	.
Cn1c(C(C#N)C(=O)c2sc3ccccc3c2Cl)nc2ccccc21 (stereo not drawn)	-7.4	-0.9	-1.7	-21.2	3.2	-3.2
O=C1C2C3C=CC(C4CC34)C2C(=O)N1/N=C/c1cccs1 (stereo not drawn)	.	-2.3	.	.	.	.
NC(=O)/C=C\C(=O)Nc1cccc(C(F)(F)F)c1	10.3	-2.3	83.7*	.	-30.1	-94.1
CC(=O)C1=C(C)OC(N)=C(C#N)C1c1cc2cc(C)c(C)cc2nc1Cl (stereo not drawn)	10.9	0.2	-17.6	-16.7	-43.3	43.3*
Cc1cccc(C)c1Nc1nnc(SCC(=O)c2ccc3c(c2)NC(=O)CO3)s1	.	-0.2	.	.	.	.
